In PubChem BioAssay AID588342 (National Center for Advancing Translational Sciences (NCATS), 2011):
Out of some 360,000 compounds screened, about 25,000 (6.9%) were called active. Not shown: some 9% with an inconclusive outcome. Shown is part of a subset that was picked to be rich in actives. Unmarked numbers belong to inactive results. Calls come from the whole dose curve; as a rule, active = well fitted inhibition curve with a large enough effect; inconclusive = small, poorly fitted or top-dose-only effect; inactive = flat fitted curve, though single readings scatter.

What follows are molecules tested against Luciferin 4-monooxygenase (Photinus pyralis) (UniProt P08659) (assay: qHTS profiling assay for firefly luciferase inhibitor/activator using purifed enzyme and Km concentrations of substrates (counterscreen for miR-21 project)). Settings: purified FLuc, luminescence inhibition; series mostly up to 57.5 µM; activity change, negative = inhibition: at the top concentration.
Outline: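 Purified P. pyralis luciferase, 10 nM final, with Km-level 10 uM D-luciferin and 10 uM ATP in 50 mM Tris acetate pH 7.5, 10 mM Mg acetate, 0.01% Tween-20, 0.05% BSA; 6-point qHTS titration about 60 µM downward; luminescence read.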
Note: nearly all actives have a fitted effect of over 55% in size.
Potency is the fitted concentration of half-maximal effect.
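Throughout, for activity change, negative = inhibition: plate controls were vehicle for no effect and reference inhibitor for full effect.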

Sequence of Luciferin 4-monooxygenase (Photinus pyralis) (P08659 whole entry, looked up): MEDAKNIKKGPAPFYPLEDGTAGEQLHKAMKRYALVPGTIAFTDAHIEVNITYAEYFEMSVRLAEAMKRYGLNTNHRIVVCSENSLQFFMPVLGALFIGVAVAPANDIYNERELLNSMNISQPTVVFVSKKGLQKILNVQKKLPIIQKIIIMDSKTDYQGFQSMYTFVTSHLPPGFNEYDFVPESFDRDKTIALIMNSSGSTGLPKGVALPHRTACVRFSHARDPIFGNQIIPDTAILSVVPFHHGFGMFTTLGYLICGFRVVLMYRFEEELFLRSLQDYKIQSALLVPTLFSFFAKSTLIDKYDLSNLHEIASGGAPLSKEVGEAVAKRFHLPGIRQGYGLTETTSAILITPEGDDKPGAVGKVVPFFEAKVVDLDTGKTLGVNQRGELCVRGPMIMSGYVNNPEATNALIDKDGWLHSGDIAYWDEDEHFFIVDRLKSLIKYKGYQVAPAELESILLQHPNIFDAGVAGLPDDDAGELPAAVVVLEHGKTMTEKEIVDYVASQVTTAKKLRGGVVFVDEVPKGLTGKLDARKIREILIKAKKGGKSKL

Row | SMILES | activity change, negative = inhibition | Potency
1 | CO[C@H]1[C@@H]2C=CO[C@@H](O[C@H]3O[C@@H](CO)[C@H](O)[C@@H](O)[C@@H]3O)[C@@H]2[C@@]2(CO)O[C@@H]12 |  | inactive
2 | O=C(CSc1cccc[n+]1[O-])c1ccc(-c2ccccc2)cc1 |  | 19 µM (active)
3 | COc1cccc(NCCC(=O)c2cccc([N+](=O)[O-])c2)c1 |  | 15.1 µM (active)
4 | CCc1sc(C(=O)N2CCN(CC(=O)Nc3cccc(F)c3)CC2)cc1C |  | 13.5 µM (active)
5 | Cc1ccc(C)c(NC(=O)C(c2ccccc2)N2CCN(CC(=O)NC3CC3)CC2)c1 (centres undefined) | 5.73% | 
6 | CCOc1cc(/C=N/NC(=O)c2cc(-c3ccccc3)nc3ccccc23)ccc1O |  | 16.9 µM (active)
7 | CCc1ccc(NC2Nc3cc(C)nn3S2)cc1 (centres undefined) |  | 4.78 µM (active)
8 | c1ccc(-c2csc(N3CCc4ccccc4C3)n2)cc1 |  | 12 µM (active)
9 | O=[N+]([O-])c1ccc2oc(-c3cccc(O)c3)nc2c1 |  | 2.13 µM (active)
10 | Cc1cc(NC(=O)CSc2nc3ccccc3n2CC(C)C)no1 | -16.7% | 
11 | CS(=O)(=O)Nc1cccc(C2=NN(S(=O)(=O)c3ccccc3)C(c3cccs3)C2)c1 (centres undefined) | 2.05% | 
12 | CC(C)c1ccc(-c2noc(C3CCCN(S(C)(=O)=O)C3)n2)cc1 (centres undefined) |  | 19 µM (active)
13 | CCC(=O)c1c[nH]c(C(=O)NCC2CCCO2)c1 (centres undefined) | -1.61% | 
14 | O=C(COc1ccc(S(=O)(=O)Nc2cccc(C(F)(F)F)c2)cc1)N1CCOCC1 | 3.06% | 
15 | C=CCC(NCc1ccco1)c1ccc(OC)cc1 (centres undefined) | -1.1% | 
16 | Cc1ccc(NC(=O)CN2C(=O)C(c3ccc(F)cc3)=NC23CCCCCC3)c(C)c1 | 4.17% | 
17 | CN(C(=O)CSc1nnc(-c2ccc3c(c2)OCO3)o1)C1CCS(=O)(=O)C1 (centres undefined) | -0.842% | 
18 | O=CN1CCN(C(=O)c2ccc3c(c2)OCO3)CC1 | -6.7% | 
19 | Cc1cc(C(C)(C)C)n2nc(C)c(-c3ccccc3)c2n1 | -0.621% | 
20 | O=C(Nc1ccc(C(F)(F)F)cc1)c1cccc(-n2cnnn2)c1 | -11.7% | 
21 | O=C(Nc1ccc(Cl)cn1)c1ccc2c(c1)OCCO2 |  | 1.35 µM (active)
22 | N#C/C(=C\c1ccccc1F)c1nc2ccccc2c(=O)[nH]1 | 7.06% | 

Row | SMILES | activity change, negative = inhibition | Potency
23 | Cc1ccc(CCCOC(=O)C[N+]2(C)CCCC2)cc1 | 4.94% | 
24 | CN(C)c1nc(=Nc2cccc(Cl)c2)ss1 |  | 3.38 µM (active)
25 | CCOc1ccc(CCNC(=O)c2cc3c(=O)n(C)c4ccccc4c3n2C)cc1 | 2.73% | 
26 | CC(C)(Oc1ccc(Cl)cc1)C(=O)OCC(=O)NCCc1ccc(S(N)(=O)=O)cc1 | 0.709% | 
27 | N/C(Cc1ccc([N+](=O)[O-])cc1)=N\OC(=O)C1CCCCC1 | -3.28% | 
28 | Cc1nn(C)cc1/C=C1\CCC/C(=C\c2cn(C)nc2C)C1=O |  | 26.9 µM (active)
29 | CCn1c(SCC(=O)Nc2nccs2)nnc1-c1ccco1 | -1.53% | 
30 | CCN(CC(=O)Nc1ccccc1C(=O)NC1CC1)Cc1cccs1 | 2.69% | 
31 | COc1cc(OC)c(N2CC(C(=O)Nc3cc(Cl)ccc3N3CCOCC3)CC2=O)cc1Cl (centres undefined) | -1.25% | 
32 | O=C(CSc1nnc2c(n1)[nH]c1ccccc12)NC1CCCCC1 | -1.35% | 
33 | Cc1ccc(O)c(NC(=O)c2cc(-c3ccc(F)cc3)no2)c1 | -8.31% | 
34 | O=C(c1cc(-c2ccc(O)cc2)on1)N1CCOCC1 |  | 9.53 µM (active)
35 | COc1ccc(C(=O)CSc2c(C(C)C)cnc3c2c(=O)n(C)c(=O)n3C)cc1 | 1.21% | 
36 | COc1ccc(Cl)cc1NC(=O)CN(C)C(=O)CNC(=O)C12CC3CC(CC(C3)C1)C2 | -0.933% | 
37 | Cc1ccc(-n2c(=O)c3cccnc3n2CC(=O)Nc2ccccc2C(F)(F)F)cc1C | 2.79% | 
38 | Cc1cc(Nc2ccc(Cl)cc2)nc(N2CCOCC2)n1 | -3.8% | 
39 | Cc1ccc(NC(=O)CCC(=O)N/N=C/c2ccco2)c(C)c1 | -0.493% | 
40 | Cc1cccc(NS(=O)(=O)c2ccc(-c3cnc(C4CC4)o3)cc2)c1 | 1.53% | 
41 | COc1ccc(CCNCc2c(C(=O)O)c(C)n(Cc3cccc(C)c3)c2C)cc1OC | -0.123% | 
42 | O=C1N=C(N2CCOCC2)CS1 | -0.301% | 
43 | Cc1cccn2c(=O)c(C=O)c(Nc3ccc(S(N)(=O)=O)cc3)nc12 | 0.613% | 
44 | COc1ccc(OC)c(/C(C)=N\NC(=O)c2cc3cc(Cl)ccc3n2C)c1 | 0.109% | 

Row | SMILES | activity change, negative = inhibition | Potency
45 | CCOC(=O)c1cccnc1NC(=O)c1ccncc1 | 1.54% | 
46 | CCOC(=O)c1cc(C)sc1NC(=O)C1CCC1 | 1.17% | 
47 | Cc1cccc(-n2ncc(Cl)c(Cl)c2=O)c1 | 0.614% | 
48 | Cc1cc(Nc2cccc(C(F)(F)F)c2)nc2ccc(NC(=O)c3ccc(=O)[nH]c3)cc12 | 1.3% | 
49 | Cc1nc(N2CCOCC2)c2c(C(=O)NCc3cccc(Cl)c3)c(C)oc2n1 | -2.72% | 
50 | COc1cc(C2C(C(=O)c3sc(C)nc3C)=C(O)C(=O)N2CCN(C)C)cc(OC)c1OC (centres undefined) | -2.01% | 
51 | CCOC(=O)c1sc(NC(=O)CSc2n[nH]c(CC)n2)nc1C | -0.887% | 
52 | CC1=C(c2ccc(Cl)cc2)S(=O)(=O)N=C1N1CCN(c2cc(C)ccc2C)CC1 | -4.39% | 
53 | Cc1ccc(C2CC(c3cccc(C)c3)n3nc(N)nc3N2)cc1 (centres undefined) | 1.9% | 
54 | O=C(Nc1c(C(=O)N2CCN(c3ccc(F)cc3)CC2)oc2ccccc12)c1ccco1 | -7.89% | 
55 | Cc1ccnc(NC(=O)CCCOc2ccccc2)c1 | 3.66% | 
56 | O=C(CSc1oc(-c2ccc(F)cc2)nc1S(=O)(=O)c1ccc(Br)cc1)NC1CCCCC1 | -1.9% | 
57 | CC1CC(C)CN(C/C=C/c2ccccc2[N+](=O)[O-])C1 (centres undefined) | 5.73% | 
58 | O=C(CN(Cc1ccccc1)C(=O)c1ccc2c(c1)OCCO2)NCc1ccc2c(c1)OCO2 | -1.85% | 
59 | O=C(CSc1ncc(CO)n1Cc1ccc(Cl)cc1)NCc1ccc(F)cc1 | -7.26% | 
60 | Cc1ccc(-c2nnc(Nc3cccc(Br)c3)c3ccccc23)cc1S(=O)(=O)NCC1CCCO1 (centres undefined) | -10.7% | 
61 | Cc1ccc2nc(NC(=O)c3nc(SCc4ccccc4F)ncc3Cl)sc2c1 | 1.12% | 
62 | Fc1ccc(Nc2nc(SCc3ccccc3Cl)nc3ccccc23)cc1 | -16.5% | 
63 | CCCN(C(=O)Cn1cc(S(=O)(=O)N2CCN(c3ccccc3F)CC2)c2ccccc2c1=O)c1cccc(C)c1 | 0.802% | 
64 | COc1cc(NS(=O)(=O)c2cccs2)cc(OC)c1 | -3.17% | 
